Source: the supplement of paper PMC8728848
Shown is part of a subset that was picked to be rich in the strongest signals.

What was measured:
Experiment in all cases: glycan array binding signal (z-score within array); higher = stronger binding
Settings in all cases: glycan notation: IUPAC condensed, linker removed
[1] = molecular target: Fuc(a1-2)Gal(b1-3)GlcNAc(b1-3)[Fuc(a1-2)Gal(b1-3)GlcNAc(b1-6)]GalNAc
Procedure, shortened: (§1)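 From the Consortium for Functional Glycomics database, 3228 arrays were curated, keeping only those whose protein sequence was available. Binding is given as a within-array Z-score averaged across arrays sharing a protein sequence and across linkers. Negative Z-scores can be read as non-binding.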

[2] = molecular target: Fuc(a1-2)Gal(b1-3)[Fuc(a1-4)]GlcNAc(b1-3)[Gal(b1-4)GlcNAc(b1-6)]Gal(b1-4)Glc
Procedure, shortened: as §1

[3] = molecular target: Fuc(a1-2)Gal(b1-4)GlcNAc(b1-3)Gal(b1-4)GlcNAc(b1-3)Gal(b1-4)GlcNAc
Procedure, shortened: as §1

[4] = molecular target: Fuc(a1-2)Gal(b1-4)GlcNAc(b1-6)GalNAc
Procedure, shortened: as §1

[5] = molecular target: Fuc(a1-2)[Gal(a1-3)]Gal(b1-3)GlcNAc(b1-2)Man(a1-3)[Fuc(a1-2)[Gal(a1-3)]Gal(b1-3)GlcNAc(b1-2)Man(a1-6)]Man(b1-4)GlcNAc(b1-4)[Fuc(a1-6)]GlcNAc
Procedure, shortened: as §1

[6] = molecular target: Fuc(a1-2)[Gal(a1-3)]Gal(b1-3)GlcNAc(b1-6)GalNAc
Procedure, shortened: as §1

[7] = molecular target: Fuc(a1-2)[GalNAc(a1-3)]Gal(b1-3)GlcNAc(b1-3)GalNAc
Procedure, shortened: as §1

[8] = molecular target: Fuc(a1-3)[Gal(b1-4)]GlcNAc(b1-2)Man(a1-3)[Fuc(a1-3)[Gal(b1-4)]GlcNAc(b1-2)Man(a1-6)]Man(b1-4)GlcNAc(b1-4)GlcNAc
Procedure, shortened: as §1

[9] = molecular target: Gal(a1-3)Gal(b1-3)GlcNAc(b1-2)Man(a1-3)[Gal(a1-3)Gal(b1-3)GlcNAc(b1-2)Man(a1-6)]Man(b1-4)GlcNAc(b1-4)GlcNAc
Procedure, shortened: as §1

[10] = molecular target: Gal(a1-3)Gal(b1-3)[Fuc(a1-4)]GlcNAc(b1-2)Man(a1-3)[Gal(a1-3)Gal(b1-3)[Fuc(a1-4)]GlcNAc(b1-2)Man(a1-6)]Man(b1-4)GlcNAc(b1-4)GlcNAc
Procedure, shortened: as §1

Gal(b1-2)Gal = molecular target: Gal(b1-2)Gal
Procedure, shortened: as §1

Gal(b1-3)Gal = molecular target: Gal(b1-3)Gal
Procedure, shortened: as §1

[11] = molecular target: Gal(b1-3)GalNAc(a1-3)[Fuc(a1-2)]Gal(b1-4)GlcNAc
Procedure, shortened: as §1

[12] = molecular target: Gal(b1-3)GlcNAc(a1-6)Gal(b1-4)GlcNAc
Procedure, shortened: as §1

[13] = molecular target: Gal(b1-3)[Fuc(a1-4)]GlcNAc(b1-6)GalNAc
Procedure, shortened: as §1

[14] = molecular target: Gal(b1-3)[GlcNAc(b1-6)]GalNAc
Procedure, shortened: as §1

[15] = molecular target: Gal(b1-4)GlcNAc(b1-2)Man(a1-3)[Gal(b1-4)GlcNAc(b1-2)Man(a1-6)][GlcNAc(b1-4)]Man(b1-4)GlcNAc(b1-4)[Fuc(a1-6)]GlcNAc
Procedure, shortened: as §1

[16] = molecular target: Gal(b1-4)GlcNAc(b1-2)Man(a1-3)[GlcNAc(b1-2)Man(a1-6)]Man(b1-4)GlcNAc(b1-4)GlcNAc
Procedure, shortened: as §1

[17] = molecular target: Gal(b1-4)GlcNAc(b1-2)[Gal(b1-4)GlcNAc(b1-4)]Man(a1-3)[GlcNAc(b1-4)][Gal(b1-4)GlcNAc(b1-2)[Gal(b1-4)GlcNAc(b1-6)]Man(a1-6)]Man(b1-4)GlcNAc(b1-4)GlcNAc
Procedure, shortened: as §1

[18] = molecular target: Gal(b1-4)GlcNAc(b1-3)Gal(b1-3)GalNAc
Procedure, shortened: as §1

[19] = molecular target: Gal(b1-4)GlcNAc(b1-3)Gal(b1-4)GlcNAc(b1-2)[Gal(b1-4)GlcNAc(b1-3)Gal(b1-4)GlcNAc(b1-6)]Man(a1-6)[Gal(b1-4)GlcNAc(b1-3)Gal(b1-4)GlcNAc(b1-2)Man(a1-3)]Man(b1-4)GlcNAc(b1-4)[Fuc(a1-6)]GlcNAc
Procedure, shortened: as §1

[20] = molecular target: Gal(b1-4)GlcNAc(b1-3)Gal(b1-4)GlcNAc(b1-3)Gal(b1-4)GlcNAc(b1-2)Man(a1-3)[Gal(b1-4)GlcNAc(b1-3)Gal(b1-4)GlcNAc(b1-3)Gal(b1-4)GlcNAc(b1-2)Man(a1-6)]Man(b1-4)GlcNAc(b1-4)GlcNAc
Procedure, shortened: as §1

[21] = molecular target: Gal(b1-4)GlcNAc(b1-3)Gal(b1-4)GlcNAc(b1-3)Gal(b1-4)GlcNAc(b1-2)Man(a1-3)[Gal(b1-4)GlcNAc(b1-3)Gal(b1-4)GlcNAc(b1-3)Gal(b1-4)GlcNAc(b1-2)Man(a1-6)]Man(b1-4)GlcNAc(b1-4)[Fuc(a1-6)]GlcNAc
Procedure, shortened: as §1

[22] = molecular target: Gal(b1-4)GlcNAc(b1-3)Gal(b1-4)GlcNAc(b1-3)Gal(b1-4)GlcNAc(b1-2)[Gal(b1-4)GlcNAc(b1-3)Gal(b1-4)GlcNAc(b1-3)Gal(b1-4)GlcNAc(b1-6)]Man(a1-6)[Gal(b1-4)GlcNAc(b1-3)Gal(b1-4)GlcNAc(b1-3)Gal(b1-4)GlcNAc(b1-2)Man(a1-3)]Man(b1-4)GlcNAc(b1-4)[Fuc(a1-6)]GlcNAc
Procedure, shortened: as §1

[23] = molecular target: Gal(b1-4)GlcNAc(b1-3)Gal(b1-4)GlcNAc(b1-3)Gal(b1-4)GlcNAc(b1-3)Gal(b1-4)GlcNAc(b1-2)[Gal(b1-4)GlcNAc(b1-3)Gal(b1-4)GlcNAc(b1-3)Gal(b1-4)GlcNAc(b1-3)Gal(b1-4)GlcNAc(b1-6)]Man(a1-6)[Gal(b1-4)GlcNAc(b1-3)Gal(b1-4)GlcNAc(b1-3)Gal(b1-4)GlcNAc(b1-3)Gal(b1-4)GlcNAc(b1-2)Man(a1-3)]Man(b1-4)GlcNAc(b1-4)[Fuc(a1-6)]GlcNAc
Procedure, shortened: as §1

[24] = molecular target: Gal(b1-4)GlcNAc(b1-3)Gal(b1-4)GlcNAc(b1-3)Gal(b1-4)GlcNAc(b1-3)Gal(b1-4)GlcNAc(b1-3)Gal(b1-4)GlcNAc(b1-2)[Gal(b1-4)GlcNAc(b1-3)Gal(b1-4)GlcNAc(b1-3)Gal(b1-4)GlcNAc(b1-3)Gal(b1-4)GlcNAc(b1-3)Gal(b1-4)GlcNAc(b1-6)]Man(a1-6)[Gal(b1-4)GlcNAc(b1-3)Gal(b1-4)GlcNAc(b1-3)Gal(b1-4)GlcNAc(b1-3)Gal(b1-4)GlcNAc(b1-3)Gal(b1-4)GlcNAc(b1-2)Man(a1-3)]Man(b1-4)GlcNAc(b1-4)[Fuc(a1-6)]GlcNAc
Procedure, shortened: as §1

Gal3S(b1-4)Glc = molecular target: Gal3S(b1-4)Glc
Procedure, shortened: as §1

[25] = molecular target: Gal3S(b1-4)[Fuc(a1-3)]Glc6S
Procedure, shortened: as §1

Gal6S(b1-4)Glc = molecular target: Gal6S(b1-4)Glc
Procedure, shortened: as §1

GalNAc3S(b1-4)GlcNAc = molecular target: GalNAc3S(b1-4)GlcNAc
Procedure, shortened: as §1

[26] = molecular target: GlcNAc(b1-3)Gal(b1-4)GlcNAc(b1-2)Man(a1-3)[GlcNAc(b1-3)Gal(b1-4)GlcNAc(b1-2)Man(a1-6)]Man(b1-4)GlcNAc(b1-4)GlcNAc
Procedure, shortened: as §1

GlcNAc(b1-3)GalNAc = molecular target: GlcNAc(b1-3)GalNAc
Procedure, shortened: as §1

[27] = molecular target: Man(a1-3)[Man(a1-6)]Man(b1-4)GlcNAc(b1-4)[Fuc(a1-6)]GlcNAc
Procedure, shortened: as §1

[28] = molecular target: Neu5Ac(a2-3)Gal(b1-3)GlcNAc(b1-2)Man(a1-3)[GlcNAc(b1-4)][Neu5Ac(a2-3)Gal(b1-3)GlcNAc(b1-2)Man(a1-6)]Man(b1-4)GlcNAc(b1-4)GlcNAc
Procedure, shortened: as §1

[29] = molecular target: Neu5Ac(a2-3)Gal(b1-3)GlcNAc(b1-4)Gal(b1-4)Glc
Procedure, shortened: as §1

[30] = molecular target: Neu5Ac(a2-3)Gal(b1-4)GlcNAc(b1-2)Man(a1-3)[Neu5Ac(a2-6)Gal(b1-4)GlcNAc(b1-2)Man(a1-6)]Man(b1-4)GlcNAc(b1-4)GlcNAc
Procedure, shortened: as §1

[31] = molecular target: Neu5Ac(a2-3)Gal(b1-4)GlcNAc(b1-2)[Neu5Ac(a2-3)Gal(b1-4)GlcNAc(b1-6)]Man(a1-6)[Neu5Ac(a2-3)Gal(b1-4)GlcNAc(b1-2)Man(a1-3)][GlcNAc(b1-4)]Man(b1-4)GlcNAc(b1-4)GlcNAc
Procedure, shortened: as §1

[32] = molecular target: Neu5Ac(a2-3)Gal(b1-4)GlcNAc(b1-3)Gal(b1-4)GlcNAc(b1-3)Gal(b1-4)GlcNAc
Procedure, shortened: as §1

[33] = molecular target: Neu5Ac(a2-3)Gal(b1-4)[Fuc(a1-3)]GlcNAc(b1-2)Man
Procedure, shortened: as §1

[34] = molecular target: Neu5Ac(a2-3)GalNAc(b1-4)GlcNAc
Procedure, shortened: as §1

Neu5Ac(a2-6)Gal = molecular target: Neu5Ac(a2-6)Gal
Procedure, shortened: as §1

[35] = molecular target: Neu5Ac(a2-6)Gal(b1-4)GlcNAc(b1-2)Man(a1-3)[GlcNAc(b1-4)][Neu5Ac(a2-6)Gal(b1-4)GlcNAc(b1-2)Man(a1-6)]Man(b1-4)GlcNAc(b1-4)GlcNAc
Procedure, shortened: as §1

[36] = molecular target: Neu5Ac9Ac(a2-6)Gal(b1-4)GlcNAc
Procedure, shortened: as §1

[37] = molecular target: Neu5Gc(a2-3)Gal(b1-4)GlcNAc
Procedure, shortened: as §1

Neu5Gc(a2-6)GalNAc = molecular target: Neu5Gc(a2-6)GalNAc
Procedure, shortened: as §1

[38] = molecular target: Neu5Gc(a2-8)Neu5Gc(a2-6)Gal(b1-4)GlcNAc
Procedure, shortened: as §1

[39] = molecular target: Neu5Gc(b2-6)Gal(b1-4)GlcNAc
Procedure, shortened: as §1

B1: AntigenI/IIC123 (Streptococcus mutans), C9E3B4 (protein)
chain: MASMTGGQQMGRIHFHYFKLAVQPQVNKEIRNNNDINIDRTLVAKQSVVKFQLKTADLPAGRDETTSFVLVDPLPSGYQFNPEATKAASPGFDVTYDNATNTVTFKATAATLATFNADLTKSVATIYPTVVGQVLNDGATYKNNFTLTVNDAYGIKSNVVRVTTPGKPNDPDNPNNNYIKPTKVNKNENGVVIDGKTVLAGSTNYYELTWDLDQYKNDRSSADTIQKGFYYVDDYPEEALELRQDLVKITDANGNEVTGVSVDNYTNLEAAPQEIRDVLSKAGIRPKGAFQIFRADNPREFYDTYVKTGIDLKIVSPMVVKKQMGQTGGSYENQAYQIDFGNGYASNIIINNVPKINPKKDVTLTLDPADTNNVDGQTIPLNTVFNYRLIGGIIPADHSEELFEYNFYDDYDQTGDHYTGQYKVFAKVDITFKDGSIIKSGAELTQYTTAEVDTAKGAITIKFKEAFLRSVSIDSAFQAESYIQMKRIAVGTFENTYINTVNGVTYSSLEHHHHHH
glycan array binding signal (z-score) [1]: 3.07
glycan array binding signal (z-score) [2]: -0.704
glycan array binding signal (z-score) [3]: -0.137
glycan array binding signal (z-score) [4]: 3.81
glycan array binding signal (z-score) [5]: 0.417
glycan array binding signal (z-score) [6]: -1.42
glycan array binding signal (z-score) [7]: 2.85
glycan array binding signal (z-score) [8]: -0.441
glycan array binding signal (z-score) [9]: 3.54
glycan array binding signal (z-score) [10]: 3.25
glycan array binding signal (z-score) (Gal(b1-2)Gal): -0.762
glycan array binding signal (z-score) (Gal(b1-3)Gal): -1.1
glycan array binding signal (z-score) [11]: -0.841
glycan array binding signal (z-score) [12]: -1.82
glycan array binding signal (z-score) [13]: 1.06
glycan array binding signal (z-score) [14]: 0.715
glycan array binding signal (z-score) [15]: -1.3
glycan array binding signal (z-score) [16]: -0.939
glycan array binding signal (z-score) [17]: 0.437
glycan array binding signal (z-score) [18]: 0.003
glycan array binding signal (z-score) [19]: 4.84
glycan array binding signal (z-score) [20]: 2.33
glycan array binding signal (z-score) [21]: 3.9
glycan array binding signal (z-score) [22]: 3.08
glycan array binding signal (z-score) [23]: 2.31
glycan array binding signal (z-score) [24]: 4.43
glycan array binding signal (z-score) (Gal3S(b1-4)Glc): -0.499
glycan array binding signal (z-score) [25]: 2.84
glycan array binding signal (z-score) (Gal6S(b1-4)Glc): -0.033
glycan array binding signal (z-score) (GalNAc3S(b1-4)GlcNAc): -1.45
glycan array binding signal (z-score) [26]: 0.67
glycan array binding signal (z-score) (GlcNAc(b1-3)GalNAc): -0.207
glycan array binding signal (z-score) [27]: -0.768
glycan array binding signal (z-score) [28]: 0.141
glycan array binding signal (z-score) [29]: -0.775
glycan array binding signal (z-score) [30]: -0.814
glycan array binding signal (z-score) [31]: -1.1
glycan array binding signal (z-score) [32]: -0.469
glycan array binding signal (z-score) [33]: -0.89
glycan array binding signal (z-score) [34]: 0.443
glycan array binding signal (z-score) (Neu5Ac(a2-6)Gal): 4.55
glycan array binding signal (z-score) [35]: -0.868
glycan array binding signal (z-score) [36]: -1.27
glycan array binding signal (z-score) [37]: -1.14
glycan array binding signal (z-score) (Neu5Gc(a2-6)GalNAc): -0.987
glycan array binding signal (z-score) [38]: -0.326
glycan array binding signal (z-score) [39]: -0.257
